Holding throughout (experiment): HT-SELEX; high values mean tight binding
What all share (conditions): protein: recombinant; vector His6-GST; dsDNA, one strand shown

Experiment [1] concerns the target T1, SALL4 ZFC4 WT (HT-SELEX) (Mus musculus, UniProt Q8BX22 870-940).
T1 sequence: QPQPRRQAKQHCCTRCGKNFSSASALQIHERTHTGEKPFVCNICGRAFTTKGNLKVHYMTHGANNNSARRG
In outline:
(§1)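 Binding signal is expressed as fold change in each canonical k-mer's read fraction over the initial random library. To obtain it, 1 µg of purified recombinant mouse SALL4 zinc finger cluster 4 (residues 870–940) was incubated for 10 min at room temperature with library DNA (1.5 µg first cycle, 200 ng later cycles) in 100 µl of 10 mM Tris–HCl pH 7.5, 50 mM NaCl, poly(dI-dC) and DTT. Ni2+ bead-captured complexes went through washing, PCR amplification and reselection for up to 6 cycles, in triplicate, before MiSeq sequencing and scanning for 6-mers.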

Experiment [2] deals with T2, SALL4 ZFC4 R900W (HT-SELEX) (Mus musculus, UniProt Q8BX22 870-940, R900W).
T2 sequence: T1 sequence with R31W
Summed up: as §1

For experiment [3], the target named is T3, SALL4 ZFC4 G921D (HT-SELEX) (Mus musculus, UniProt Q8BX22 870-940, G921D).
T3 sequence: T1 sequence with G52D
In outline: as §1

From publication PMC9838217, “Structure of SALL4 zinc finger domain reveals link between AT-rich DNA binding and Okihiro syndrome” come the findings set out here.

Numbering of substitutions follows the chain as printed.

Turning to AACAAG, the binding signal in experiment [1] was found to be 1.28 ± 0.0479 fold-change vs cycle 0; in experiment [2], 1.5 ± 0.0772 fold-change vs cycle 0; in experiment [3], 1.39 ± 0.0671 fold-change vs cycle 0.

In the case of ACCTTA, the binding signal in experiment [1] stood at 1.43 ± 0.0462 fold-change vs cycle 0; in experiment [2], 1.6 ± 0.0314 fold-change vs cycle 0; in experiment [3] it was 1.44 ± 0.0668 fold-change vs cycle 0.

Take ACTCCT: the binding signal in experiment [1] is 1.01 ± 0.0205 fold-change vs cycle 0; in experiment [2] it was 1.15 ± 0.052 fold-change vs cycle 0; in experiment [3], 1.144 ± 0.00693 fold-change vs cycle 0.

Take AATCGA: the binding signal in experiment [1] stood at 1.08 ± 0.05 fold-change vs cycle 0; in experiment [2], 1.14 ± 0.0428 fold-change vs cycle 0; in experiment [3], 1.2 ± 0.0389 fold-change vs cycle 0.

On to GTCCAA, for which the results for the binding signal in experiment [1], in experiment [2] and in experiment [3] were 0.622 ± 0.0212 fold-change vs cycle 0, 0.742 ± 0.0519 fold-change vs cycle 0 and 0.828 ± 0.0714 fold-change vs cycle 0, respectively.

Take CCAATC: the binding signal worked out at 0.76 ± 0.0281 fold-change vs cycle 0 in experiment [1], 0.854 ± 0.0448 fold-change vs cycle 0 in experiment [2] and 0.933 ± 0.0316 fold-change vs cycle 0 in experiment [3].

In the case of CATTCC, the binding signal in experiment [1] amounted to 0.85 ± 0.0367 fold-change vs cycle 0; in experiment [2], 0.949 ± 0.0747 fold-change vs cycle 0; in experiment [3], 0.981 ± 0.031 fold-change vs cycle 0.

As to AAGAAC, the values for the binding signal in experiment [1], in experiment [2] and in experiment [3] were 1.29 ± 0.0399 fold-change vs cycle 0, 1.49 ± 0.0657 fold-change vs cycle 0 and 1.38 ± 0.123 fold-change vs cycle 0, respectively.

Regarding ATGAAC, the binding signal is 1.5 ± 0.0592 fold-change vs cycle 0 in experiment [1], 1.55 ± 0.0999 fold-change vs cycle 0 in experiment [2] and 1.47 ± 0.0678 fold-change vs cycle 0 in experiment [3].

Turning to AAAGCT, the figures for the binding signal in experiment [1], in experiment [2] and in experiment [3] were 1.01 ± 0.0609 fold-change vs cycle 0, 1.13 ± 0.0411 fold-change vs cycle 0 and 1.17 ± 0.0323 fold-change vs cycle 0, respectively.

Take AAATTT: the binding signal in experiment [1] stood at 2.66 ± 0.248 fold-change vs cycle 0; in experiment [2] it was 2.17 ± 0.141 fold-change vs cycle 0; in experiment [3], 1.93 ± 0.166 fold-change vs cycle 0.

Turning to AACTTG, the results for the binding signal in experiment [1], in experiment [2] and in experiment [3] were 1.21 ± 0.0551 fold-change vs cycle 0, 1.34 ± 0.0813 fold-change vs cycle 0 and 1.29 ± 0.0625 fold-change vs cycle 0, respectively.

GTAAAA: the binding signal in experiment [1] was found to be 1.69 ± 0.0918 fold-change vs cycle 0; in experiment [2], 1.73 ± 0.0898 fold-change vs cycle 0; in experiment [3], 1.53 ± 0.125 fold-change vs cycle 0.

For GAGAAC, the binding signal was determined as 0.84 ± 0.00885 fold-change vs cycle 0 in experiment [1], 1 ± 0.0376 fold-change vs cycle 0 in experiment [2] and 1.04 ± 0.00942 fold-change vs cycle 0 in experiment [3].

For CCTGGA, the binding signal was found to be 0.496 ± 0.0295 fold-change vs cycle 0 in experiment [1], 0.556 ± 0.0141 fold-change vs cycle 0 in experiment [2] and 0.647 ± 0.0202 fold-change vs cycle 0 in experiment [3].

With CTATCC, the binding signal in experiment [1] was 0.843 ± 0.0485 fold-change vs cycle 0; in experiment [2], 0.98 ± 0.0213 fold-change vs cycle 0; in experiment [3] it was 0.977 ± 0.0393 fold-change vs cycle 0.

Take ACGATG: the binding signal in experiment [1] was determined as 0.719 ± 0.0288 fold-change vs cycle 0; in experiment [2] it was 0.794 ± 0.00845 fold-change vs cycle 0; in experiment [3], 0.87 ± 0.00912 fold-change vs cycle 0.

For TGATAA, the binding signal in experiment [1] was 2.35 ± 0.175 fold-change vs cycle 0; in experiment [2] it was 2.08 ± 0.2 fold-change vs cycle 0; in experiment [3], 1.87 ± 0.208 fold-change vs cycle 0.

On to ACAACC, for which the results for the binding signal in experiment [1], in experiment [2] and in experiment [3] were 0.707 ± 0.0139 fold-change vs cycle 0, 0.814 ± 0.0173 fold-change vs cycle 0 and 0.875 ± 0.0311 fold-change vs cycle 0, respectively.

For ACATCA, the binding signal came to 1.32 ± 0.0619 fold-change vs cycle 0 in experiment [1], 1.42 ± 0.0539 fold-change vs cycle 0 in experiment [2] and 1.37 ± 0.0921 fold-change vs cycle 0 in experiment [3].

Regarding CACAAA, the values for the binding signal in experiment [1], in experiment [2] and in experiment [3] were 0.978 ± 0.0432 fold-change vs cycle 0, 1.1 ± 0.0594 fold-change vs cycle 0 and 1.09 ± 0.0653 fold-change vs cycle 0, respectively.

On to CTCCAC, for which the binding signal was found to be 0.493 ± 0.0188 fold-change vs cycle 0 in experiment [1], 0.564 ± 0.0173 fold-change vs cycle 0 in experiment [2] and 0.646 ± 0.0596 fold-change vs cycle 0 in experiment [3].

Regarding ATAGGA, the figures for the binding signal in experiment [1], in experiment [2] and in experiment [3] were 1.48 ± 0.0224 fold-change vs cycle 0, 1.56 ± 0.056 fold-change vs cycle 0 and 1.45 ± 0.0712 fold-change vs cycle 0, respectively.

CGATAG: the results for the binding signal in experiment [1], in experiment [2] and in experiment [3] were 0.68 ± 0.0214 fold-change vs cycle 0, 0.774 ± 0.0246 fold-change vs cycle 0 and 0.851 ± 0.0176 fold-change vs cycle 0, respectively.

Regarding CCTTTA, the binding signal stood at 1.31 ± 0.0506 fold-change vs cycle 0 in experiment [1], 1.47 ± 0.0755 fold-change vs cycle 0 in experiment [2] and 1.33 ± 0.0771 fold-change vs cycle 0 in experiment [3].

Regarding AGTGGA, the binding signal in experiment [1] is 0.862 ± 0.03 fold-change vs cycle 0; in experiment [2], 0.954 ± 0.0352 fold-change vs cycle 0; in experiment [3], 0.964 ± 0.0435 fold-change vs cycle 0.

With CACTGG, the binding signal in experiment [1] was 0.426 ± 0.00956 fold-change vs cycle 0; in experiment [2] it was 0.508 ± 0.0154 fold-change vs cycle 0; in experiment [3], 0.615 ± 0.0147 fold-change vs cycle 0.

Turning to ATCTTA, the binding signal was found to be 2.21 ± 0.106 fold-change vs cycle 0 in experiment [1], 2.19 ± 0.133 fold-change vs cycle 0 in experiment [2] and 1.92 ± 0.224 fold-change vs cycle 0 in experiment [3].

As to ACGGTG, the binding signal worked out at 0.355 ± 0.0186 fold-change vs cycle 0 in experiment [1], 0.414 ± 0.0142 fold-change vs cycle 0 in experiment [2] and 0.528 ± 0.0554 fold-change vs cycle 0 in experiment [3].

Consider GAACAA, for which the binding signal in experiment [1] amounted to 1.17 ± 0.0569 fold-change vs cycle 0; in experiment [2], 1.32 ± 0.0741 fold-change vs cycle 0; in experiment [3], 1.28 ± 0.0879 fold-change vs cycle 0.
